CSC inhib: blocks cancer stem cells; inhibition, % at 7.5 µM; cancer stem cell-like cells viability, luminescence; 1.1% of 300,000 active; in the data active = inhibition above about 75%; inconclusive = no clear call, values can overlap the other calls; tested in HMLE shEcad cells
ALR H2O2 inh: blocks human ALR sulfhydryl oxidase activity | P55789 | purified ALR, DTT oxidation, H2O2 HRP-luminol luminescence | inhibition, % (test concentration not listed) | 3.8% of 290,000 active | AID 485317;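 active = mean replicate inhibition above about 79%, with every replicate also reaching it, limit read from the data; inconclusive = only one of the two criteria met; inactive = mean below limit and not every replicate reaching it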
Target sequence (P55789 whole entry, looked up): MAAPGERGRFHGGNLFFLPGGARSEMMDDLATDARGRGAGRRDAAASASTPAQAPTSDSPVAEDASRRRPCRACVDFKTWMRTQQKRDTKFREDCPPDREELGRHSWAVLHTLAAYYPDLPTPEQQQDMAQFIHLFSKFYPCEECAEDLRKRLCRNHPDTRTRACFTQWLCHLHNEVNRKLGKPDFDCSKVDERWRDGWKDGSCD
Calb FLC: C. albicans growth modulation with fluconazole | 0.57% of 300,000 active | growth inhibition, % (concentration not given with the values) | C. albicans CaCi-2 (fluconazole-resistant clinical isolate) + fluconazole, Alamar Blue growth, 48 h;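 active = growth inhibition above about 58% in most replicates, limit read from the data, passing the limit was not always enough; inconclusive = exactly half the replicates above a set limit; inactive = most replicates below a set limit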;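 note: all wells also contain fluconazole at 8 µg/ml as a sub-toxic cotreatment; 0% = median of DMSO wells and 100% = median of geldanamycin control wells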
PP1 inh: counter-screen for PP5 inhibitors: inhibitors of human PP1-alpha. AID 2235. 0.9% of 320,000 active. inhibition, % at 6.7 µM. P62136. purified PP1alpha, OMFP fluorescence;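 active = inhibition above the mean inhibition of all tested compounds plus 3 SD, computed separately for each screening campaign, cut at about 15% in these data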
Target sequence (P62136 whole entry, looked up): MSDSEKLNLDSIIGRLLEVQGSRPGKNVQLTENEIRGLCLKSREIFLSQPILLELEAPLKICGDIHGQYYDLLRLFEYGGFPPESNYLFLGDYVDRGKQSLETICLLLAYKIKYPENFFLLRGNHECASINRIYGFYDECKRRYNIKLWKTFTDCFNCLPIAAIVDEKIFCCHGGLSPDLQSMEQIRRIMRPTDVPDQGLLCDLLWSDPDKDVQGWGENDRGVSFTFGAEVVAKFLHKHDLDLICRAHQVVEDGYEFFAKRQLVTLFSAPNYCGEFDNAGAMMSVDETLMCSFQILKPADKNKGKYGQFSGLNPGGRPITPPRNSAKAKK
PP5 inh: PP5 (human) phosphatase inhibition; inhibition, % at 6.7 µM; AID 1987; 0.18% of 320,000 active; purified PP5c, OMFP substrate fluorescence;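 active = inhibition above the campaign's mean inhibition across all tested compounds plus 3 SD, cut at about 9.5% in these data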;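 note: 0% = DMSO only and 100% = 100 µM cantharidin control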
The depositor's hits bear a star; ? = inconclusive; nt = not tested or not shown. An excerpt weighted towards active compounds, which were near 5.4% of everything screened.

SMILES	CSC inhib	ALR H2O2 inh	Calb FLC	PP1 inh	PP5 inh
N/C(=N\OC(=O)Cc1ccc([N+](=O)[O-])cc1)c1cccc(Br)c1	7	99*	5	-2	4
CSc1nc(-c2ccco2)nn1C(=O)c1ccc(C)cc1	7	97*	6	-4	2
CCOC(=O)c1ccccc1OCc1cc(/C=N/n2cnnc2)ccc1OC	10	-2	102*	-1	2
COc1ccc(-n2c(SCC(=O)Nc3ccccc3C)nc(O)c(Cc3ccccc3)c2=O)cc1	-13	88*	17	-3	1
COc1ccccc1CN1C[C@@H]2C[C@@H](C3=Cc4cccc(OC)c4OC3)N3CCC[C@@]23C1=O	-4	-16	-14	-5	-1
COc1cc(NC(=O)CCNC(=O)Cn2cnc3sc4c(c3c2=O)CCCC4)cc(OC)c1OC	-7	nt	4	0	4
CN(C)c1ccc(NS(=O)(=O)c2cc3c4c(c2)CC(=O)N4CCC3)cc1	-22	99*	1	1	0
COc1ccc(-c2cc(-c3ccccc3)nc(SCC(=O)Nc3nccs3)c2C#N)cc1	-6	nt	7	-5	-1
CCN(CC)c1ccc(C2CC(=O)Nc3cc(OC)c(OC)cc32)cc1 (stereo not given)	-6	98*	-9	-3	1
COc1ccc(/C(C)=N/Nc2ccc(C(=O)O)cc2)cc1OC	-6	nt	2	0	0
CN(C)/C=C1/C=C(c2ccccc2)OC1=O	26	99*	-11	-1	2
CCOC(=O)c1cccc(Nc2nc(-c3cccnc3)nc3ccccc23)c1	92*	-6	-5	10	7
COc1ccc(-c2nnc(C(C)Nc3cccc(C(=O)NC4CC4)c3)o2)cc1 (stereo not given)	7	14	nt	nt	nt
COc1ccc(N2C(=O)CSC2c2ccccc2[N+](=O)[O-])cc1 (stereo not given)	-22	99*	-33	-3	-1
CCOc1ccc(CCN2C(=O)C(=O)N([C@H](CCCN(C)Cc3ccccc3)CNCc3ccccc3)C[C@@H]2C(C)C)cc1	nt	nt	-24	nt	nt
Cc1ccsc1/C=N/N=C1\C(=O)Nc2ccccc21	-16	-5	4	-3	3
CC(NC(=O)C(C)N1C(=O)c2cccc([N+](=O)[O-])c2C1=O)c1ccccc1 (stereo not given)	-20	2	-12	-3	-2
CCN(CC)c1ccc(NC(=O)CN(C)Cc2cccs2)cc1	-6	99*	-4	1	0
NCCOc1ccccc1-c1ccccc1	-5	-1	-17	-6	1
CCOc1ccc(Cc2n[nH]c(=S)n2N)cc1	-9	96*	13	0	1
CN(C)c1ccc(NC(=O)CC(NCc2ccccn2)C(=O)O)cc1 (stereo not given)	-12	100*	-5	0	-1
O=C(O)Cn1cc(C(=S)N2CCOCC2)c2ccccc21	2	98*	-6	-5	1
Cc1nnc(SCC(=O)Nc2ccc(N(C)C)cc2)n(N)c1=O	-10	99*	5	-8	2
CC(C)CN(C(=O)CN1CCN(c2ccc(O)cc2)CC1)c1c(N)n(CC(C)C)c(=O)[nH]c1=O	nt	99*	-1	-8	0
Cc1cccc(C(=O)N2CCN=C2SCc2ccc([N+](=O)[O-])cc2)c1	0	99*	-12	5	-1
SMILES	CSC inhib	ALR H2O2 inh	Calb FLC	PP1 inh	PP5 inh
COc1cc(O)c(C(CCN2CCCC(C)C2)c2ccc3c(c2)OCO3)c(OC)c1 (stereo not given)	16	-14	-12	1	1
COc1ccc(C(=O)COC(=O)CNC(=O)c2ccc(C)s2)c(OC)c1	-15	nt	nt	nt	nt
COc1cc(-c2nc(C(=O)NCC3CCCO3)cc3c2[nH]c2ccccc23)cc(OC)c1OC (stereo not given)	9	99*	47	0	8
O=C(Cc1ccc(Cl)cc1)NN1C(=O)c2ccccc2C1=O	-4	-13	0	0	-1
CCCCCOC(=O)C1=C(C)NC(=O)NC1c1ccc([N+](=O)[O-])cc1 (stereo not given)	-4	nt	13	-2	2
COCC(=O)Nc1nc2n(n1)C(c1ccc(Cl)cc1)CC(c1ccc(OC)cc1)N2 (stereo not given)	-16	1	-4	-1	2
Cc1ccc(CCC(=O)Nc2ccc(Cl)cc2)o1	14	13	-15	-3	0
Cc1ccc(-n2nc3c(=O)n(CC(=O)c4ccc(F)cc4)nc(C)c3c2C)cc1	-12	-1	25	1	2
CCN1/C(=C2/SC(=S)N(NC(C)=O)C2=O)Sc2ccc(Cl)cc21	-15	96*	8	3	3
CCN(CCO)C(=O)C(c1ccccc1)c1ccccc1	-4	-2	5	-5	0
COCCCNC(=O)c1c[nH]c2ccc(S(=O)(=O)N3CCc4ccccc43)cc2c1=O	14	-38	30	5	1
CN1/C(=C/C(=O)CSc2ccccc2C(=O)O)C(C)(C)c2ccccc21	-12	10	-3	-5	3
Cc1cc(/C=C2/C(=O)NN(c3ccccc3)C2=O)c(C)n1-c1ccc(O)cc1	-9	52	-7	3	1
Cc1nc(NC(=O)CC(C)C)sc1-c1csc(Nc2ccc(Cl)cc2Cl)n1	80*	-2	0	-1	3
CNC[C@H](CC1CCCCC1)NC[C@H](Cc1ccccc1)NCCC12CC3CC(CC(C3)C1)C2	-18	-39	91*	21*	7
Cc1ccc(-c2nc3cccnc3s2)cc1NS(=O)(=O)c1ccc2c(c1)OCCO2	77*	-5	-11	1	3
O=C1CCCC2=C1C(c1cccs1)n1ncnc1N2 (stereo not given)	-13	-7	-9	-3	2
Cc1n[nH]c(=O)c2c(NC(=O)CSc3nn(-c4ccccc4)c(=S)s3)oc(C)c12	7	99*	-12	-2	-2
CCOC(=O)C(=NC(C)(C)C)NNc1cc(Cl)ccc1Cl	28	99*	-6	-1	0
COC(=O)c1ccccc1NC(=O)Nc1ccc(C(=O)N2CCCC2)cc1	-5	-6	27	2	1
CCCNC(=O)CSc1nc2ccc(OCC)cc2s1	nt	nt	-4	4	1
COc1cc(/C=N/NC(=O)C(C)n2nnc3ccccc32)ccc1O (stereo not given)	-10	97*	6	1	-2
O=C1CC(N2CCc3ccccc32)C(=O)N1c1ccc(F)cc1 (stereo not given)	-15	99*	-1	-1	1
COC(=O)c1ccc2c(c1O)C(=O)c1ccccc1C2=O	96*	-115	1	-6	2
Cc1c(Br)c([N+](=O)[O-])nn1CCCC(=O)Nc1c(C)n(C)n(-c2ccccc2)c1=O	-34	-4	3	-6	0
COc1ccc(CC(=O)Nc2cccc3c2CCCC3)cc1	-6	-5	-4	-1	-5
Cc1ccccc1NC(=S)NC(=O)c1cncc(Br)c1	-9	13	?	-2	3
CCc1ccc(NC(=O)c2nc(S(=O)(=O)Cc3ccccc3)ncc2Cl)cc1	105*	-5	10	5	0
CCn1c(C)nc2cc(C(=O)N/N=C/c3cccc(O)c3O)ccc21	-5	99*	23	7	2

Assay outcomes as filed in PubChem BioAssay.
